Assay outcomes deposited in PubChem BioAssay by National Center for Advancing Translational Sciences (NCATS).
Only some compounds are listed: those with a hit (about 4.6% of all), similar ones and a draw of the others.
TRHR ag: qHTS for Small Molecule Agonists and Allosteric Enhancers of Human TRH Receptor: Primary Screen for Agonists | TRHR cells, calcium flux fluo-8, FDSS agonist mode | activation, % at 2 µM | 360,000 tested, 0.18% active | AID 493084, 2011; note: 0% is about no effect
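In this calcium-flux screen, cells bearing human TRHR are dye-loaded with fluo-8, baselined for 10 cycles, then exposed to library compounds; positive kinetic calcium responses during the agonist phase mark hits, with TRH as control.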
D1 antag: Antagonist of Human D 1 Dopamine Receptor: qHTS | D(1A) dopamine receptor (Homo sapiens), P21728 | HEK293 TREx D1 cells, calcium flux, dopamine EC80; hits give low values | activity change, negative = inhibition, % at 10 µM | 360,000 tested, 3.2% active | AID 504652, 2011; in the data active = activity change below about -30%; note: % is set by controls: 0 for no effect and ±100 for the full control effect
Target sequence (P21728 whole entry, looked up): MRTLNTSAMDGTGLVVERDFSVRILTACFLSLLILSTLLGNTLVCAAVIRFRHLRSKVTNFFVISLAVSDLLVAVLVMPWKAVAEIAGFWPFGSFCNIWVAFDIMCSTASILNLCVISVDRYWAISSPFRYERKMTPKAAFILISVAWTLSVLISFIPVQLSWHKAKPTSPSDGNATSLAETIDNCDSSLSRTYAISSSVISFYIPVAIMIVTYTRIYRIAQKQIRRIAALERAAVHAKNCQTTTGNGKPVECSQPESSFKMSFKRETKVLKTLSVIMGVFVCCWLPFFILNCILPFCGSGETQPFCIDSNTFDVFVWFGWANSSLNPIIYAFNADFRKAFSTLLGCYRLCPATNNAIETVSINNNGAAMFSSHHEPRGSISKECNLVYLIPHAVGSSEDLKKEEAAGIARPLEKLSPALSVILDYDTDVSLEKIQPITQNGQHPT
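After overnight tetracycline induction at 30 C, force-coupled D1 HEK293 cells took up a no-wash calcium dye at room temperature. Compounds were added and monitored 180 s, and the response to EC80 dopamine was then recorded.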
D1 ag: Allosteric Agonists of the Human D1 Dopamine Receptor: qHTS; D(1A) dopamine receptor (Homo sapiens), P21728; HEK293 T-REx D1 cells, calcium flux, agonist mode; activation, % at 2 µM; 360,000 tested, 1% active; AID 504660, 2011; note: 0% is about no effect
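Inducible HEK293 T-REx D1 cells, force-coupled to calcium signalling, were plated at 4000 cells/well with tetracycline and held overnight at 30 C. After no-wash calcium dye loading, compound-evoked calcium rise over 180 s flagged agonists.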
TRHR enhancer: qHTS for Small Molecule Agonists and Allosteric Enhancers of Human TRH Receptor: Primary Screen for Enhancers. Thyrotropin-releasing hormone receptor (Homo sapiens), P34981. TRHR cells, fluo-8 calcium fluorescence, EC20 TRH enhancement. enhancement, % at 2 µM. 360,000 tested, 0.66% active; in the data active = enhancement above about 30%; note: 0% is about no effect
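TRHR-expressing cells loaded with fluo-8 calcium dye were read kinetically (ex 480/em 530) during compound addition, then stimulated with an EC20 of TRH (10 nM final). Enhancement of the Gq-mediated intracellular calcium response was scored.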
D1 PAM: Potentiators of Human D1 Dopamine Receptor: qHTS. D(1A) dopamine receptor (Homo sapiens), P21728. potentiation, % at 10 µM. 360,000 tested, 0.036% active. AID 504651, 2011. HEK293 TREx D1 cells, calcium flux, dopamine EC20 potentiation; in the data active = potentiation above about 30%; note: 0% is about no effect
Active calls of the source: *; . = no result given. Cut-off read from the data, not from the text of the source, unless noted: active = activation above about 30%; inactive = the rest.

SMILES	TRHR ag	D1 antag	D1 ag	TRHR enhancer	D1 PAM
CCOC(=O)c1cc2c(N)c(C(=O)c3ccc(Br)cc3)sc2[nH]c1=O	0	3	2	35*	-9
COc1ccc(OC)c(/C=C2/Sc3ccccc3C2=O)c1	66*	-2	312*	3	8
CCN1CCN(c2c(S(=O)(=O)c3ccc(C)c(C)c3)cnc3cc(OC)c(OC)cc23)CC1	0	-66*	0	4	-8
COc1ccccc1CNC(=O)OCc1nccnc1C(=O)Nc1ccc(Br)cn1	1	-35*	1	7	-1
COc1ccc2[nH]c(=O)c(CN(Cc3ccccc3)C(=S)NCC3CCCO3)cc2c1 (configuration not stated)	-1	3	2	35*	8
CCc1nnc(NS(=O)(=O)c2ccc(NC(=O)c3ccc(C#N)cc3)cc2)s1	1	-7	3	2	-3
O=C(Nc1ccc(Cl)cc1)N1CCN(C(=O)C2CCCO2)CC1 (configuration not stated)	0	-20	1	-4	-3
COc1ccccc1-c1nnc(SCC(=O)NC2CC2)n1C	0	-59*	6	11	.
COc1cccc(/C=N\NC(=O)c2cc(OCC(F)(F)F)ccc2OCC(F)(F)F)c1	-1	-2	33*	1	-6
N#Cc1ccc(NC(=O)COC(=O)CSc2nnc(-c3ccc(Cl)cc3)o2)cc1	0	-37*	10	-9	-7
O=C(c1ccc2c(c1)OCO2)C1CCCN(Cc2cc(F)ccc2-n2cccn2)C1 (configuration not stated)	-1	-36*	1	-2	-10
Clc1ccccc1Cn1nnc(-c2cccs2)n1	-1	-16	20	-1	-8
Cc1ccc(-c2nnc(Nc3ccc(O)cc3)c3ccccc23)cc1S(=O)(=O)NC(C)(C)CO	-1	-44*	-1	18	-3
CCOc1ccccc1CNC(=O)c1ccc(Cn2c(SCc3ccccc3)nc3cccnc32)cc1	1	13	7	7	3
CCOC(=O)Cn1c(=N)n(CCOc2ccc(Br)cc2)c2ccccc21	3	-22	51*	2	-2
Cc1nc(-c2ccc(NC(=O)c3ccco3)cc2)cs1	1	-5	1	9	-1
CCc1ccc(CNC(=O)c2ccc(NC(=O)N3CCCCc4ccccc43)cc2)cc1	0	20	0	10	2
NC(=O)Cn1c(=O)n(CCCCCC(=O)NCc2ccccc2)c(=O)c2sccc21	1	-39*	1	-3	-2
COc1ccc(CCNC(=O)C2CC(c3ccc([N+](=O)[O-])cc3)=NO2)cc1 (configuration not stated)	0	-3	7	0	-5
COc1ccc(NCc2nnc(SCC(=O)Nc3nc(-c4ccccc4)cs3)n2-c2ccccc2)cc1	1	-60*	0	3	-3
Cc1cc(CNC(=O)c2cccc(OC3CCN(S(=O)(=O)N(C)C)CC3)c2)on1	0	-39*	9	3	-10
CCCC1(C(=O)OCC)NC(c2ccc(O)cc2)C2C(=O)N(c3ccc4c(c3)OCCO4)C(=O)C21 (configuration not stated)	1	-3	4	0	-1
COc1ccccc1CNC(=O)C(=O)NCC(c1cccs1)S(=O)(=O)c1ccccc1 (configuration not stated)	-1	.	7	0	4
CC(C)Cn1c(N)c(C(=O)COC(=O)C2CCCCC2)c(=O)n(C)c1=O	1	-38*	14	2	2
CCCCc1nn2c(=O)cc(COC(=O)CNC(=O)c3ccccc3C)nc2s1	0	-15	2	-2	-5
SMILES	TRHR ag	D1 antag	D1 ag	TRHR enhancer	D1 PAM
CCCCn1cc(S(=O)(=O)c2ccc(CC)cc2)c(=O)c2cc(F)c(N3CCOCC3)cc21	0	9	1	8	1
Cc1ccc(NC(=O)CN2C(=O)c3ccccc3C2=O)cc1	0	-2	1	40*	-5
O=C(NCC(c1cccnc1)N1CCc2ccccc21)c1ccc(F)cc1 (configuration not stated)	0	-18	17	-3	-3
Oc1ccc(Cl)cc1C1C=C(c2ccc3c(c2)OCO3)NC(c2cc(Br)ccc2F)N1 (configuration not stated)	2	-9	31*	-2	-2
Cc1ccc(CNc2ccc3c(c2)ncn3C)cc1	1	0	-1	-6	-1
Cc1ccc(C2=NN(S(C)(=O)=O)C(c3cccs3)C2)cc1 (configuration not stated)	0	-48*	0	-21	-11
CCN(CCCNC(=O)CSc1cc(=O)n(CC)c2ccccc12)c1cccc(C)c1	0	-25	4	-5	2
O=C1C2CCCN2C(=O)N1CCCN1CCN(c2ccc([N+](=O)[O-])cc2)CC1 (configuration not stated)	1	-29	5	-6	-1
CCCc1cc(-c2[nH]ncc2-c2ccc3c(c2)OCCCO3)c(O)cc1OC	0	-27	37*	-6	-1
Cc1ccc(S(=O)(=O)c2c(N)n(Cc3ccco3)c3nc4ccccc4nc23)cc1C	-1	2	92*	3	-4
CCCCCSc1nnc2c(n1)[nH]c1c(C)cccc12	-1	-30*	5	-6	1
CCOc1ccc(CNC(=O)C2CCCN(c3nc4c(C)cc(C)cc4s3)C2)cc1 (configuration not stated)	0	-21	1	1	-6
COc1ccc(OC)c(CNC(=O)c2cnc3c(C)cccn3c2=O)c1	0	16	1	5	2
COc1ccc2c(Cl)c(-c3nnc(SCC(=O)c4ccccc4)n3C)sc2c1	0	-43*	4	-5	-5
COCCCNc1nc(NCc2ccccc2OC)c2cnn(C)c2n1	-1	-1	1	3	1
CCc1nc(N2CCC3(CC2)OCCO3)c2nnn(Cc3ccccc3)c2n1	1	-11	2	37*	2
CCn1c(CNc2ccc(Cl)cc2)nnc1SCC(=O)OC1CCCCC1	0	0	9	-4	-4
O=C(CCSc1nnc2ccc3ccccc3n12)Nc1ccc(F)cc1	0	-9	4	4	-6
O=S(=O)(NCc1cccs1)c1ccc(Br)cc1	0	-33*	4	4	-3
Cc1ccc(NC(=O)C(C)N2C(=O)c3ccccc3C2=O)cc1S(=O)(=O)N1CCOCC1 (configuration not stated)	0	-42*	4	-8	-5
CN1C[C@@H]2C(c3ccc(C(F)(F)F)cc3)C3(c4ccccc4)CC2(C3)[C@H]1c1ccccc1 (some centres not stated)	0	24	6	0	3
